A selection follows.
aSyn 5UTR act: Activators via SNCA 5'UTR binding, MLPCN | 300,000 compounds, 7.1% hits | AID 1814, 2009 | alpha-synuclein 5'UTR reporter, activators screen | activity score, % (tested at 7.5 µM), hits read low; in the data active = activity score below about -60%
Active calls of the source: *.

SMILES | aSyn 5UTR act
CCOc1ccc(NC(=O)c2nccnc2CO)cc1 | -120*
COc1ccc(OCc2cc(C(=O)NC(C)Cn3cncn3)no2)c(Cl)c1 (stereo not drawn) | -62*
CC1CCc2nc(NC(=O)Nc3ccc4c(c3)OCO4)sc2C1 (stereo not drawn) | -123*
Cc1ccccc1C(=O)NC(CC(C)C)C(=O)OCc1cc(=O)n2cc(Br)ccc2n1 (stereo not drawn) | -73*
Cc1ccc2[nH]c3c(N4CCCCCC4)ncnc3c2c1 | -127*
O=C(Nc1ccc(N2CCOCC2)cc1)Nc1ccc(Cl)c(Cl)c1 | -139*
O=C(O)c1ccc(Cl)c(S(=O)(=O)Nc2ccc(OCc3ccccc3)cc2)c1 | -69*
Cc1nc2sc(-c3ccccc3)cc2c(=O)n1-n1cccc1 | -189*
O=C(Nc1cc([N+](=O)[O-])ccc1O)c1cccc([N+](=O)[O-])c1 | -96*
OC1(C(F)(F)F)CC(O)(C(F)(F)F)n2nc(-c3ccccc3)cc2N1 (stereo not drawn) | -126*
CCCCn1nc(NC(=O)COC)c2cc3cc(OC)ccc3nc21 | -78*
O=C(CCCc1c[nH]c2ccccc12)N1CCCCCC1 | -73*
O=C(NC1CCCC1)c1n[nH]c2ccccc12 | -86*
COc1cc(/C=C/c2ccc3c(Br)cc(Br)c(O)c3n2)ccc1O | 65
COc1ccc2oc3ccc(OC)cc3c(=O)c2c1 | -190*
Cc1ccc(NC(=O)CS(=O)c2ccccc2N)c(C)c1 (stereo not drawn) | -96*
COc1ccc(OC)c(S(=O)(=O)ON2C(=O)c3ccccc3C2=O)c1 | -90*
O=C(Nc1ccccc1)N1CC=C(c2ccc(F)cc2)CC1 | -167*
CCc1ccc(C(=O)Nc2ccc3nc(C)ccc3c2)cc1 | -178*
Cc1ccc(NC(=O)c2noc3c2CCc2ccccc2-3)cc1 | -205*
O=C(/C=C/c1ccccc1O)c1ccc(Cl)cc1 | -189*
CC1CCN(c2oc(-c3ccc(F)cc3)nc2C#N)CC1 | -67*
COCCn1c(C)cc(C(=O)CSc2nc3ccccc3c(=O)n2Cc2ccco2)c1C | -176*
COc1ccccc1/C=C1\SC(=O)N(CCC(=O)NNC(=O)c2ccccc2Cl)C1=O | -74*
CC(=O)Nc1nnc(SCc2ccccc2F)s1 | -76*
SMILES | aSyn 5UTR act
Cc1ccc2nc(SCC(=O)c3ccc(O)cc3O)[nH]c2c1 | -220*
CC(C)CC1c2[nH]c3ccccc3c2CCN1C(=O)c1cnccn1 (stereo not drawn) | -95*
CCc1nnc(NC(=O)c2cc(C)oc2C)s1 | -88*
COc1cc(C=C2C(=O)OC(C)(C)OC2=O)ccc1OCC(=O)Nc1ccccc1 | -123*
COCCn1c(C)cc(/C=C2/SC(=O)N(C(C)C(=O)OC)C2=O)c1C (stereo not drawn) | -154*
COc1cccc(C2Nc3ccccc3C(=O)N2Cc2ccccc2)c1 (stereo not drawn) | 79
CCn1cc(C(=O)O)c(=O)c2cnc(N3CCN(C(=S)Nc4ccccc4Cl)CC3)nc21 | -112*
COc1ccccc1N1CCN(C(=O)c2c(-c3ccccc3)noc2C)CC1 | -78*
Cc1cc(C)cc(NC(=O)c2sc3nc(C)cc(C)c3c2N)c1 | -136*
CC(=O)c1ccc(NCCC(=O)c2ccccc2)cc1 | -82*
O=C(Nc1cnc2sc3c(n2c1=O)CCCC3)c1ccc(F)cc1 | -105*
CN(C)CCNc1ncnc2c1cnn2-c1ccc(Cl)cc1 | -93*
CCN1CCN(c2cc(C)c3cc(NC(=O)c4ccc(OC)c(OC)c4)ccc3n2)CC1 | -72*
Cc1ccc(/C(N)=N/OC(=O)COc2ccccc2Cl)cc1 | -95*
Oc1ccc(N=C/C=C/c2ccc(Br)cc2)cc1-c1nc2ccccc2s1 | -107*
Cc1cccc(OCC(=O)Nc2cc(C)c(C)cc2O)c1 | -112*
Cc1ccc2nc(SCn3nnc4ccccc4c3=O)[nH]c2c1 | -139*
Brc1ccc(OCc2nc3ccccc3[nH]2)cc1 | -214*
O=C1C(C=Nc2ccc(F)cc2)=C(O)c2ccccc21 | -214*
COc1ccccc1NC(CC(=O)c1ccccc1)C(=O)OCC(=O)c1ccc(Br)cc1 (stereo not drawn) | -130*
CCc1ccc(N2CSC3=C(C#N)C(c4cccs4)CC(=O)N3C2)cc1 (stereo not drawn) | -94*
Cc1ccc(-c2nc(N/N=C/c3ccncc3)c3ccccc3n2)cc1 | -120*
CCS(=O)(=O)N1Cc2ccccc2CC1C(=O)Nc1ncc(C)s1 (stereo not drawn) | -126*
Cc1ccc(OCC(=O)Nc2ccc(F)cc2)cc1C | -74*
Fc1ccc(-c2nnc(-c3ccc(Cl)cc3)o2)cc1 | -194*
SMILES | aSyn 5UTR act
N#Cc1ccc(-c2cccnc2)nc1SCC(=O)Nc1sc2c(c1C#N)CCC2 | -88*
Cc1cccc(NC(=O)CSc2nccn2Cc2ccco2)c1 | -89*
Cc1c(C)n(CCc2ccccc2)c2ncnc(NCCO)c12 | -146*
Cc1[nH]n(-c2cccc(Cl)c2)c(=O)c1C=NCC(C)C | -168*
O=C(O)CCSc1ncnc2sc(-c3ccccc3)cc12 | 88
COc1cccc(NC(=O)NCCC2=CCCCC2)c1 | -183*
Fc1ccc(/C=N/NC(=S)Nc2cccnc2)cc1F | -86*
CC1CCN(C(=O)c2cc3c(=O)n4ccccc4nc3s2)CC1 | -78*
COc1cccc(N/C=C/C(=O)c2ccc(OC)c(OC)c2)c1 | -97*
Fc1ccc2nc(N3CCCC3)sc2c1 | -200*
O=C(CCN1C(=O)/C(=C/c2cccs2)SC1=S)N1CCCCC1 | -90*
Cc1cccc(N2CCN(C(=S)Nc3ccc4nc(N5CCN(C)CC5)cc(C)c4c3)CC2)c1C | 95
O=C(Nc1nc2ccccc2s1)c1ccc(N2CCCCC2)c([N+](=O)[O-])c1 | -67*

Screens: PubChem, Broad Institute
